The whole screen tested about 200,000 compounds, of which about 80 (0.04%) were called active. The sample as a whole holds a higher share of actives than the screen did. A number with no mark means an inactive call.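 The calls were made as follows: active = activation above the mean across all tested compounds plus 3 SD, cutoff set per campaign (cut at about 5.5% in these data); inactive = the rest.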
test: Hsp70 transcriptional activators, primary screen, cell-based, HeLa, Hsp70 promoter luciferase, luminescence, 10 µM (AID 1203); conditions: HeLa Hsp70 promoter luciferase reporter, at 10 µM, active compounds read high, scaled: vehicle 0, proteasome-inhibitor control 100%;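 also: 100% = MG132 at 30 µM as the positive control and 0% = DMSO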

SMILES	activation
O=[N+]([O-])c1cccc(C2=NCCS2)c1	-0.29%
CCc1ccc(NC(=O)C(C)OC(=O)/C=C/c2cccc([N+](=O)[O-])c2)cc1 (stereo unspecified)	-0.25%
COC(=O)C1=CN(Cc2ccc(OC)c(OC)c2)C=C(C(=O)OC)C1c1cccs1	-0.18%
CC(=O)N1CCN(CC(=O)Nc2ccc(SC(F)F)cc2)CC1	-0.16%
O=C(CN1CCCCC1)Nc1ccccc1Cl	-0.18%
COc1ccc(CCNC(=O)CSc2nnc3ccc(-c4ccncc4)nn23)cc1	-0.16%
Cc1cc(C)n(CC(=O)Nc2ccc([N+](=O)[O-])cc2)n1	-0.28%
CC(C)c1ccc(C2C(C#N)=C(N)Oc3c2oc(CO)cc3=O)cc1 (stereo unspecified)	-0.2%
C/C(CC(=O)N1CCN(C=O)CC1)=N\NC(=O)c1ccc(Br)cc1	-0.22%
O=C(CCCN1C(=O)/C(=C/c2ccccc2)SC1=S)Nc1ccc(O)cc1	-0.12%
CC[C@H]1OC(=O)[C@H](C)[C@@H](O[C@H]2C[C@@](C)(OC)[C@@H](O)[C@H](C)O2)[C@H](C)[C@@H](O[C@@H]2O[C@H](C)C[C@H](N(C)C)[C@H]2O)[C@](C)(O)C[C@@H](C)[C@@H]2N[C@@H](COCCOC)O[C@H]([C@H]2C)[C@]1(C)O	-0.19%
COc1ccc(NC(=O)/C(Cl)=C(/Cl)S(=O)Cc2ccc(C)cc2)cn1 (stereo unspecified)	24.9% (active)
COc1ccc(NC(=O)COC(=O)c2ccc(NS(=O)(=O)/C=C/c3ccccc3)cc2)cc1	-0.47%
CC(C)CC(=O)NC(=S)Nc1ccc(F)cc1F	-0.43%
CCN(CC)S(=O)(=O)c1ccc(NC(=O)c2cccnc2Cl)c(NC(=O)c2cccnc2Cl)c1	-0.26%
COc1ccc(CC(=O)Nc2cc(S(=O)(=O)N3CCCCC3)ccc2N2CCN(C)CC2)cc1	-0.39%
O=C(Nc1ccccc1F)c1ccccc1-c1ccc(C(F)(F)F)cc1	-0.36%
Cc1cc(C)c2[nH]c(=O)c(CN(Cc3ccccc3)C(=S)NCCCN(C)C)cc2c1	-0.22%
COCc1c(C(=O)OCc2c(C)noc2C)oc2ccccc12	0.25%

SMILES	activation
CC(NC(=O)CC1SC(N)=NC1=O)c1ccccc1 (stereo unspecified)	-0.02%
O=C(NCCOCc1ccc(Cl)cc1)c1ncn[nH]1	-0.36%
Cc1ccc(C)c(-n2cc(CN3CCN(C(=O)c4ncn[nH]4)CC3)c(-c3ccccc3)n2)c1	-0.1%
CCOC(=O)NC(=O)CSc1nnc(SCCC(=O)O)s1	-0.37%
CSc1ccc(/C=C/C(=O)NC23CC4CC(CC(C4)C2)C3)cc1	-0.25%
Cc1ccc(C(=O)NCC(=O)O)s1	0.11%
O=S(=O)(c1ccc(F)cc1)n1ccc(-c2cnc(-c3ccccc3)s2)n1	-0.1%
COc1ccc(OCC(O)CNC(=O)Nc2ccc(Cl)cc2)cc1 (stereo unspecified)	-0.12%
Cn1nc(C(F)(F)F)c2cc(C(=O)N3CCOCC3)sc21	0.19%
CN(C)c1ccc(C2Nc3ccccc3C(=O)N2NS(=O)(=O)c2ccccc2)cc1 (stereo unspecified)	-0.44%
CC(=O)c1ccccc1NC(=O)CC1(CC(=O)O)CCCCC1	-0.11%
Cc1cccc(CSc2nnc(C)c(=O)n2N)c1	-0.18%
COc1ccccc1C(=O)CSc1cccc[n+]1[O-]	0.19%
CCCOC1CCCN(Cc2cn(C)nc2-c2ccccc2F)C1 (stereo unspecified)	-0.04%
C/C(=N/OC(=O)c1c(-c2c(F)cccc2Cl)noc1C)c1cnccn1	-0.36%
N#C/C(=C/c1ccc(N2CCCCC2)o1)C(=O)NCCc1c[nH]c2ccccc12	-0.42%
Cc1ccc(-n2c(SCC(=O)N3c4ccccc4Sc4ccccc43)nnc2-c2ccncc2)cc1	-0.33%
C/C(=N\NC(=O)CNc1cccc2ccccc12)c1ccc(Br)s1	-0.39%
CCN(CC)CCN(C(=O)c1cccc([N+](=O)[O-])c1)c1nc2ccc(OC)cc2s1	-0.15%

SMILES	activation
COc1cccc(CNC(=O)CCC2CCCN(C(=O)c3ccoc3C)C2)c1 (stereo unspecified)	-0.21%
CC(=O)c1c(C)[nH]c(C(=O)OCC(=O)NCCC(C)C)c1C	-0.33%
COc1ccc(CC(NC(C)=O)C(=O)NC2CCN(C(=O)c3ccc(OC)c(OC)c3)CC2)cc1OC (stereo unspecified)	-0.19%
CCCN(CC1COc2ccccc2O1)C(=S)Nc1ccc(C)cc1 (stereo unspecified)	-0.24%
COc1ccc(NC(=O)/C(C#N)=C\c2cc(OC)c(OCc3ccc(C(=O)O)cc3)cc2Br)cc1	-0.51%
O=C(CO/N=C/c1ccc(OC(F)F)cc1)NCc1ccc(F)cc1	0.12%
CCOc1ccc(NC(=O)C2CC(=O)N=C(N)S2)cc1 (stereo unspecified)	-0.33%
N#Cc1c(-c2ccc(F)cc2)nc(-c2ccccc2)[nH]c1=O	-0.14%
COC(=O)CN1C(=S)N(c2ccccc2)C(=O)C1CC(=O)Nc1ccc(Cl)cc1 (stereo unspecified)	-0.13%
COc1ccc(C/C(C)=N/NC(=O)c2ccncc2)cc1	-0.08%
CCN1CCN(C(=O)CN(C)S(=O)(=O)c2ccc3ccccc3c2)CC1	-0.21%
CN(C)c1ccc(C(CNC(=O)c2ccc(F)cc2)c2c[nH]c3ccccc23)cc1 (stereo unspecified)	-0.32%
CC1CN/C(=C\C(=O)c2ccc(Br)cc2)C(=O)N1 (stereo unspecified)	-0.31%
CC(C)(C)c1ccc(NC(=O)COC(=O)CCc2nc3ccccc3c(=O)[nH]2)cc1	-0.35%
CCc1cc2c(=O)c(-c3ccc(F)cc3)c(C(F)(F)F)oc2cc1OCC(=O)O	-0.05%
CC(C)CN(C(=O)CN1CCN(S(=O)(=O)c2ccccc2)CC1)c1c(N)n(CC(C)C)c(=O)[nH]c1=O	0.23%
O=C(Cc1cc(=O)[nH][nH]1)N/N=C/c1ccccc1[N+](=O)[O-]	-0.41%
CC(C)(C)NC(=O)Cn1cnc2cc([N+](=O)[O-])ccc2c1=O	0.46%

— PubChem BioAssay AID1203 (The Scripps Research Institute Molecular Screening Center, 2008)
